Screening data (PubChem)
Sampled rows, rich in hits. Any-hit rate of the full collection: about 2.8%.
IP6K1 inhibitor = IP6K1 kinase inhibition; Q92551; IP6K1 kinase, ADP-Glo luminescence, 2 h; active compounds read low; activity change, % (series mostly up to about 58 µM); hit rate 0.81% among 140,000; in the data active = activity change below about -25%; also: % is scaled to controls: 0 for no effect and ±100 for the full control effect
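ADP-Glo luminescence measures ADP made by human IP6K1 during a 2 h RT reaction with ATP/IP6 (mix at 1.3 mM/130 uM); top library doses 57.5 and 19.1 uM final.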
KDM5B inhibitor = KDM5B demethylase inhibition; Q9UGL1; KDM5B demethylase, FDH-coupled NADH fluorescence (FDH is formaldehyde dehydrogenase); Potency, µM (doses to about 57.7 µM), usual class: inhibitors; hit rate 2.6% among 220,000; AID 1347165; active = well fitted inhibition curve with a large enough effect; inconclusive = small, poorly fitted or top-dose-only effect; inactive = no such curve, though single readings can be large or run the other way; also: potency is read from the fitted curve at half-maximal effect; 0% is about no effect; nearly all actives have a fitted effect of over 70% in size
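Here, H3K4me3 peptide (12.5 µM in substrate mix) is demethylated by KDM5BΔAP, 200 nM final, after 10 min compound exposure. Formaldehyde product is coupled through FDH (0.25 U/mL in mix) to NADH fluorescence; 30-min ΔRFU feeds dose-response curves.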
Numbers without * were called inactive.

Screening O=C(NCC(F)F)C1CCCN(c2nccc(Nc3ccccc3F)n2)C1 (centres undefined) returned IP6K1 inhibitor 7.
For COCC1(CNC(=O)c2nc3ccccc3[nH]2)C[C@@H](O)[C@@H](O)C1 (some centres undefined) the results were IP6K1 inhibitor 13 and KDM5B inhibitor 35µM*.
`O=C(Nc1ccc(I)cc1C(F)(F)F)c1cc(Cl)ccc1Cl` gave KDM5B inhibitor inactive.
`CN(C)c1ccc(-c2nnnn2[C@H]2CO[C@H]3[C@@H]2OC[C@@H]3NS(=O)(=O)c2ccc3ccccc3c2)cc1` gave IP6K1 inhibitor 6 and KDM5B inhibitor 22µM*.
For O=c1ccc2cc(S(=O)(=O)Oc3ccc4c(=O)c(-c5ccccc5)coc4c3)ccc2o1 the results were KDM5B inhibitor inactive.
`Cc1sc(NC(=O)c2cccc(C#N)c2)c(C#N)c1C` gave KDM5B inhibitor inactive.
`CCOc1nccnc1NC1CCN(C(=O)C2CCCO2)CC1` (centres undefined) gave IP6K1 inhibitor -2 and KDM5B inhibitor 28µM*.
For Cc1nccc(N2CCC(COc3cnc4c(ccn4CC(N)=O)c3)CC2)n1 the results were IP6K1 inhibitor -13 and KDM5B inhibitor inconclusive.
COc1ccc(OCC2(C)COc3ccc(C(=O)NCC4CCOCC4)cc3N2)cc1 (centres undefined) was read as IP6K1 inhibitor -2 and KDM5B inhibitor 32µM*.
For OC1CN(Cc2ccccc2)CCN(Cc2cn[nH]c2-c2ccc(Cl)cc2)C1 (centres undefined) the results were IP6K1 inhibitor -8 and KDM5B inhibitor inactive.
For c1cnn(-c2ccc(-c3nc(C4CCOC4)no3)cc2)c1 (centres undefined) the results were IP6K1 inhibitor 6 and KDM5B inhibitor 32µM*.
COc1ccc(F)cc1-c1cccc(C(=O)NCCNC(=O)c2ccccn2)c1 was read as IP6K1 inhibitor -1.
For COC(=O)[C@@H]1Cc2c([nH]c3ccccc23)[C@H]2C[C@@H](NCCCn3ccnc3)C[C@@H](c3ccc(F)cc3)N21 the results were IP6K1 inhibitor -13 and KDM5B inhibitor 13µM*.
COc1ccc(NC(=O)N2CCc3c(c4ccccc4n3C)C2)cc1 was read as IP6K1 inhibitor -20 and KDM5B inhibitor 25µM*.
Screening Cc1cccc(-n2nc(-c3c(C)nc4scc(CC(=O)NCCC(C)C)n4c3=O)cc2C)c1 returned IP6K1 inhibitor 9 and KDM5B inhibitor 25µM*.
For COc1cccc(-c2cn3cc(C(=O)NCC(C)C)nc3s2)c1 the results were IP6K1 inhibitor -7.
COc1ccc(-c2nc(CNC(=O)Nc3ccc(C)cc3Cl)c(C)o2)cc1 was read as KDM5B inhibitor inactive.
`O/N=C/c1ccccc1Cl` gave KDM5B inhibitor inactive.
For CCOc1ccc(-c2nc(C3CC(=O)N(c4ccc(Cl)cc4)C3)no2)cc1 (centres undefined) the results were IP6K1 inhibitor -4 and KDM5B inhibitor 32µM*.
Screening COc1ccc(-c2cc(-c3cccnc3)cn3cncc23)cc1 returned IP6K1 inhibitor 0 and KDM5B inhibitor 40µM*.
Screening COc1ccc(CNc2cc3c(cn2)CN(C)CCN3C)cc1OC returned IP6K1 inhibitor -13 and KDM5B inhibitor inconclusive.
Screening O=C(NCCCc1ccccc1)c1cc2n(n1)CC(c1ccc3c(c1)OCO3)OC2 (centres undefined) returned IP6K1 inhibitor 3 and KDM5B inhibitor inactive.
For COc1ccc(C(=O)NCC(=O)N2CCCCCCNC(=O)CC2c2ccccc2)c(OC)c1 (centres undefined) the results were IP6K1 inhibitor 2 and KDM5B inhibitor inactive.
COc1ccc(CCNC(=O)c2cc3c(N4CCCC4)nc(C)cn3n2)cc1OC was read as IP6K1 inhibitor 5 and KDM5B inhibitor inactive.
Screening Cc1ccccc1C(=O)N1CCCN(c2ccc3nnc(C4CC4)n3n2)CC1 returned IP6K1 inhibitor 0.
For O=C(Nc1ccc(F)cc1)c1nc2sccn2c1-c1ccc(F)cc1 the results were IP6K1 inhibitor 26.
Screening O=C(NCC(O)CO)c1ccncc1Nc1ccc(I)cc1F (centres undefined) returned IP6K1 inhibitor 5.
For COc1cccc(CN2Cc3nc(-c4cc(Cl)ccc4OC)ccc3OCC2=O)c1 the results were IP6K1 inhibitor -9 and KDM5B inhibitor 35µM*.
For CNC(=O)c1cc(C2CC2)nc2c1c(C1CCCN(C(=O)Cc3ccc(F)cc3)C1)nn2C (centres undefined) the results were IP6K1 inhibitor -4.
`c1ccc(CCc2noc(-c3ccc(N4CCCOCC4)nc3)n2)cc1` gave IP6K1 inhibitor 0 and KDM5B inhibitor inconclusive.
`O=C(O)C(c1c[nH]c2cc(Br)ccc12)N1CCN(Cc2ccc(Cl)cc2Cl)CC1` (centres undefined) gave KDM5B inhibitor inactive.
`Cc1ccc(-c2noc([C@@H]3Cc4nc[nH]c4CN3Cc3ccc(F)cc3)n2)cc1` gave IP6K1 inhibitor -2 and KDM5B inhibitor inactive.
`O=C(NCc1ccc(Cl)cc1)c1cccc(-c2ccc(S(=O)(=O)N3CCCCC3)cc2)c1` gave KDM5B inhibitor inactive.
`c1ccc(Oc2ccc(Nc3cnc4ccc(N5CCOCC5)nn34)cc2)cc1` gave IP6K1 inhibitor -14 and KDM5B inhibitor inconclusive.
